According to PubChem BioAssay:
Activity calls are given as the source filed them.

How the values were obtained:
[1] = binders of probe aFSTL3 on microarray, primary screen, stem cell growth factor project, biochemical, small-molecule microarray, fluorescence 635/667 (AID 1064); conditions: higher = more signal;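 further: measures binding of the biotinylated anti-FSTL3 antibody to printed compounds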
[2] = binders from COS7 lysate, DM2A8 probe, primary screen, torsin A project, cell lysate, small-molecule microarray, fluorescence 635/667 (AID 1065); conditions: higher = more signal, COS7 lysate expressing mutant human TOR1A
[3] = binders of probe aFGF2 on microarray, primary screen, stem cell growth factor project, biochemical, small-molecule microarray, fluorescence 635/667 (AID 1067); conditions: higher = more signal;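 further: measures binding of biotinylated aFGF2 protein to printed compounds on slides; z-score merges feature fluorescence and signal-to-noise across triplicate slides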
[4] = binders of probe aFGF10 on microarray, primary screen, stem cell growth factor project, biochemical, small-molecule microarray, fluorescence 635/667 (AID 1071); conditions: higher = more signal;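 further: score merges 667 nm spot intensity and signal to noise from triplicate slides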
[5] = molecular target: Neurogenic locus notch homolog protein 2 (Homo sapiens) (UniProt Q04721); experiment: Notch2 binders on small-molecule microarrays, primary screen, biochemical, small-molecule microarray, 635 nm fluorescence, stem cell growth factors (AID 1073); conditions: Notch2 binding, higher = more signal
[6] = molecular target: Pro-neuregulin-1, membrane-bound isoform (Homo sapiens) (UniProt Q02297); experiment: NRG1 binders on small-molecule microarrays, primary screen, psychiatric disease protein project, biochemical, small-molecule microarray, fluorescence 635/667 (AID 1075); conditions: NRG1 binding, 635 nm fluorescence, higher = more signal;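 further: score combines 667 nm spot fluorescence with signal to noise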
Pro-neuregulin-1, membrane-bound isoform (Homo sapiens), sequence (Q02297 whole entry, looked up, the tested form may be a part, canonical isoform): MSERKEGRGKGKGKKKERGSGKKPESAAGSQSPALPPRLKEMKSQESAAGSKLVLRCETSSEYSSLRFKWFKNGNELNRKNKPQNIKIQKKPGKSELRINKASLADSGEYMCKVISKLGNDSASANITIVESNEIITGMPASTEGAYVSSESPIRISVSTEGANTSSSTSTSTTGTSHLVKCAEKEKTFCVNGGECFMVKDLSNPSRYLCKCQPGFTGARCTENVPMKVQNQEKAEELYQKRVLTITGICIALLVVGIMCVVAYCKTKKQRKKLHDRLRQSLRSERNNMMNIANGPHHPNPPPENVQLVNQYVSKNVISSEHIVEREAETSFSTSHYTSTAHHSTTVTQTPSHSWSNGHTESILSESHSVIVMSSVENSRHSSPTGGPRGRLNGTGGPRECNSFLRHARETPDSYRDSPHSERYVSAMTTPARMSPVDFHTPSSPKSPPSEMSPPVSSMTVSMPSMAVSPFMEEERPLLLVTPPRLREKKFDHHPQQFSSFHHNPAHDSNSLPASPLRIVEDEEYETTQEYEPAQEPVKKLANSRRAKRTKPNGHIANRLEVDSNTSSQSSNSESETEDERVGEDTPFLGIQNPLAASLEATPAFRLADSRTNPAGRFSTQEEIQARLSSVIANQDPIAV

[7] = system: Neuregulin-1 EGF-like domain; experiment: binders of neuregulin-1 EGF-like domain, primary screen, biochemical, small-molecule microarray, 635 nm fluorescence (AID 1081); conditions: small-molecule microarray binding, higher = more signal;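 further: binding of the protein to compounds printed on small-molecule microarray slides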
[8] = FRG1 promoter luciferase signal modulators, primary screen, FRG1 inhibition for FSHD, cell-based, C2C12 myotubes, firefly/Renilla luciferase, luminescence (AID 1084); conditions: higher = more signal, called active from +8 up or from −8 down
[9] = binders of probe aFST on microarray, primary screen, stem cell growth factor project, biochemical, small-molecule microarray, fluorescence 635/667 (AID 1086); conditions: higher = more signal;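 further: score merges 667 nm fluorescence with signal-to-noise of each printed compound spot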
[10] = binders of probe aHhip on microarray, primary screen, stem cell growth factor project, biochemical, small-molecule microarray, fluorescence 635/667 (AID 1087); conditions: higher = more signal;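 further: score merges spot fluorescence at 667nm with spot signal to noise ratio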
[11] = system: PRMT1 (protein arginine N-methyltransferase 1); experiment: PRMT1 binders on small-molecule microarrays, primary screen, biochemical, small-molecule microarray, 635 nm fluorescence (AID 1088); conditions: small-molecule microarray binding, higher = more signal;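 further: binding of Prmt1 protein to compounds spotted on small-molecule microarray slides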
[12] = yeast growth modulation, basal conditions, primary screen, YJM789 clinical isolate, OD600, 24 h (AID 1089);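 further: growth of clinical yeast isolate S. cerevisiae YJM 789 seeded 1000 cells per well; test concentration not given here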; conditions: S. cerevisiae YJM789 growth, higher = more signal, called active from +8 up or from −8 down
[13] = fission yeast growth modulation, primary screen, strain 972, OD600, 24 h, no modulator (AID 1090);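 further: basal condition with compound alone and no growth modifier present; test concentration not given here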; conditions: S. pombe 972 growth, higher = more signal, called active from +8 up or from −8 down
[14] = S. cerevisiae growth modulation with rapamycin, primary screen, strain BY4716, OD600, 96 h (AID 1091); conditions: higher = more signal, called active from +8 up or from −8 down; further: test concentration not given here
[15] = molecular target: Torsin-1A-interacting protein 2 (Homo sapiens) (UniProt Q8NFQ8); experiment: LULL1 binders on small-molecule microarray, primary screen, cell lysate, human LULL1 lysate, 635/667 nm fluorescence (AID 1092); conditions: hLULL1 lysate binding, 635 nm fluorescence, higher = more signal;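 further: probe is lysate of COS7 cells overexpressing human LULL1; score merges per-feature 667 nm fluorescence with signal-to-noise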
Torsin-1A-interacting protein 2 (Homo sapiens), sequence (Q8NFQ8 whole entry, looked up): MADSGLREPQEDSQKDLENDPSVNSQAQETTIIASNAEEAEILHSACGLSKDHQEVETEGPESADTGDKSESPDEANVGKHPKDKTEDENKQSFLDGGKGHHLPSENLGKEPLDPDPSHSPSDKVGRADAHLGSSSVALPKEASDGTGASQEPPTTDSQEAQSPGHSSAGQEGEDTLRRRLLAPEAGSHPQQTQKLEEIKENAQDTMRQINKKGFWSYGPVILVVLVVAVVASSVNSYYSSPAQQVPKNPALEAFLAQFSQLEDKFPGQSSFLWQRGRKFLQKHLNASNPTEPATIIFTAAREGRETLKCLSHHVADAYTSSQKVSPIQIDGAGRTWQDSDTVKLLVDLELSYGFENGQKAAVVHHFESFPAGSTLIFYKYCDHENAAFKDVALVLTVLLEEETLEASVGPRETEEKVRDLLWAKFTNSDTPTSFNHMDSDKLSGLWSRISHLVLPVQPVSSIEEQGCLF

[16] = E. coli growth modulation, two-sided OD650, primary screen, E. coli filamentation project, strain DRC41, 24 h (AID 1093); conditions: OD650, 24 h, higher = more signal, called active from +8 up or from −8 down;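 further: MC1000 strain lacking acrAB efflux and sulA so SOS filamentation is blocked; test concentration not given here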
[17] = small-molecule microarray binders of probe aLefty2, primary screen, biochemical, biotinylated probe, 635/667 nm fluorescence (AID 1094); conditions: higher = more signal;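 further: score merges spot fluorescence near 667 nm with spot signal-to-noise ratio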
[18] = system: Noggin (protein binding on small-molecule microarray); experiment: Noggin binders on small-molecule microarray, primary screen, biochemical, 635/667 nm fluorescence (AID 1095); conditions: 635 nm fluorescence, higher = more signal;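 further: score merges 667 nm feature fluorescence with signal to noise over triplicate slides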
[19] = molecular target: Neurogenic locus notch homolog protein 3 (Homo sapiens) (UniProt Q9UM47); experiment: NOTCH3 binders on small-molecule microarray, primary screen, biochemical, 635/667 nm fluorescence (AID 1096); conditions: NOTCH3 binding, 635 nm fluorescence, higher = more signal
Neurogenic locus notch homolog protein 3 (Homo sapiens), sequence (Q9UM47 whole entry, looked up): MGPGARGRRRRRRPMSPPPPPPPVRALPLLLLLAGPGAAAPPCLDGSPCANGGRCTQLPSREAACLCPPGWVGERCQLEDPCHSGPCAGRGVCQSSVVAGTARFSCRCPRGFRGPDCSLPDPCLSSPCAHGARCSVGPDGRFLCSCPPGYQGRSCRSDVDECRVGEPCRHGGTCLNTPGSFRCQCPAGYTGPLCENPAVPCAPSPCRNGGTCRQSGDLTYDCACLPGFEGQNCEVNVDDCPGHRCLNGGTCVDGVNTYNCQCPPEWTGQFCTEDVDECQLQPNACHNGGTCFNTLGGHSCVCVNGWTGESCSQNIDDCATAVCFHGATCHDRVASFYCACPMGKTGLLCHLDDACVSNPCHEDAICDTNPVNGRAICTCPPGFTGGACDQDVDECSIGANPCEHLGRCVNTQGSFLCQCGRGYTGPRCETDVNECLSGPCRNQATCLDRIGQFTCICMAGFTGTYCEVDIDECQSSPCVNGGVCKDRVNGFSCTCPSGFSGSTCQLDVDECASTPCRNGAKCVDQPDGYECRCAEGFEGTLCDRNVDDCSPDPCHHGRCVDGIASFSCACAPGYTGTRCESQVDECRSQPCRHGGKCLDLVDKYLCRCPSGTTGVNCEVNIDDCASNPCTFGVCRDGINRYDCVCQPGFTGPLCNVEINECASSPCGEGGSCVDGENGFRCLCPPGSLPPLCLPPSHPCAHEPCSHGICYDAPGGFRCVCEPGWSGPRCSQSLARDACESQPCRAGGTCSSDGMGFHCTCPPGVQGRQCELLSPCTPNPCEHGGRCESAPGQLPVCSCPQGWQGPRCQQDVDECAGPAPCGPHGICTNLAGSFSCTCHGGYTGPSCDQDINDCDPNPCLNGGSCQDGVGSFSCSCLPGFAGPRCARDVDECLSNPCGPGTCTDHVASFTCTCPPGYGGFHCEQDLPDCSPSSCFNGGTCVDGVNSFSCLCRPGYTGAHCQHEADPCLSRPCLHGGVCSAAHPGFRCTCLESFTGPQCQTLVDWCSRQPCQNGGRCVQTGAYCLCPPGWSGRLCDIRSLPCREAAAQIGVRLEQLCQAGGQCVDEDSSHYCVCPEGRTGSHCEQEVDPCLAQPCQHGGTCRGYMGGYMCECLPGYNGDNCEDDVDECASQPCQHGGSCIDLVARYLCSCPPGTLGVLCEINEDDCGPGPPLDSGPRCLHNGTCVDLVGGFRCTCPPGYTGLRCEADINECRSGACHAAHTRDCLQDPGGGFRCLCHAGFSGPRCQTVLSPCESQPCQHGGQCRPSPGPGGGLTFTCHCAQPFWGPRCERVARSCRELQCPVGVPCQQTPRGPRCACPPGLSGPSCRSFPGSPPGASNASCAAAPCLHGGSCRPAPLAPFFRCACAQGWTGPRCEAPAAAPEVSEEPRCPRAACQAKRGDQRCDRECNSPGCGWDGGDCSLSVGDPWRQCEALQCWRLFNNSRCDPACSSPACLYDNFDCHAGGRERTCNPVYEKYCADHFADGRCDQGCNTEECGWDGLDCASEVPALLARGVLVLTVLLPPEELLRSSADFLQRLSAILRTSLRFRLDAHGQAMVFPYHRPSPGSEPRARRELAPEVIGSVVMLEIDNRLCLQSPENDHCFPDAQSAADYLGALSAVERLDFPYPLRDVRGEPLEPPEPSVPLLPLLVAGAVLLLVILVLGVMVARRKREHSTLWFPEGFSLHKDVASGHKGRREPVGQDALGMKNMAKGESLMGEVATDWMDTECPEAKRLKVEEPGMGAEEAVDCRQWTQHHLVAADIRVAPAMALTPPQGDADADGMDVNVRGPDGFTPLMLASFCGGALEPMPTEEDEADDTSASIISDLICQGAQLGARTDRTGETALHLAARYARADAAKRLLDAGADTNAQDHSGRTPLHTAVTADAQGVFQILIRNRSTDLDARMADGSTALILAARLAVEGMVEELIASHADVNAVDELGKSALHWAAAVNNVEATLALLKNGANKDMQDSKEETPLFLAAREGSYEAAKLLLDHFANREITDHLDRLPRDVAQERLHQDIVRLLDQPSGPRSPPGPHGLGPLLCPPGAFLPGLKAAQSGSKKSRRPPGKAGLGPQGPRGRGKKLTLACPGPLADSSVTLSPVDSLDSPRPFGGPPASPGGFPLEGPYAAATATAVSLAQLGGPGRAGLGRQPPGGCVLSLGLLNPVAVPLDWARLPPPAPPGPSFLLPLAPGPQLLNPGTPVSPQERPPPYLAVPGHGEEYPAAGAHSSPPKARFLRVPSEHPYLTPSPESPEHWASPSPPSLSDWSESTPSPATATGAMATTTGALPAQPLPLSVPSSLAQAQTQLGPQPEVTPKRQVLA

[20] = small-molecule microarray binders of probe aEGFR, primary screen, biochemical, biotinylated probe, 635/667 nm fluorescence (AID 1097); conditions: higher = more signal;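 further: probe is a biotinylated anti-EGFR antibody binding compounds printed on slides; score combines fluorescence near 667 nm and signal to noise of each spot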

| SMILES | composite z-score [1] | composite z-score [2] | composite z-score [3] | composite z-score [4] | composite z-score [5] | composite z-score [6] | composite z-score [7] | z-score [8] | composite z-score [9] | composite z-score [10] | composite z-score [11] | z-score [12] | z-score [13] | z-score [14] | composite z-score [15] | z-score [16] | composite z-score [17] | composite z-score [18] | composite z-score [19] | composite z-score [20] |
| --- | --- | --- | --- | --- | --- | --- | --- | --- | --- | --- | --- | --- | --- | --- | --- | --- | --- | --- | --- | --- |
| CC(=O)NCCCC[C@@H]1NC(=O)[C@@H]2C[C@H](C(=O)NCCCCCN)[C@H](c3ccc(O)cc3)N2C1=O | 0.95 | 1.25 | 0.088 | 0.864 | 0.702 | 0.995 | 1.43 | 0.604 (inactive) | 0.491 | -0.334 | 1.32 | 0.0163 (inactive) | -0.747 (inactive) | 0.536 (inactive) | 2.25 | 2.29 (inactive) | 0.5 | 0.61 | 1.14 | 0.328 |
| CN(C)C(=O)[C@@]1(Cc2ccccc2CN=[N+]=[N-])N=C(c2ccc(OCCCO)cc2)O[C@H]1c1ccccc1N=[N+]=[N-] | 0.388 | 0.021 | 0.0362 | 1.2 | 1.55 | 1.88 | 1.25 | -1.34 (inactive) | 1.44 | 0.0071 | 1.43 | -0.415 (inactive) | 0.417 (inactive) | 5.36 (inactive) | 3.37 | 0.151 (inactive) | 0.445 | 0.452 | 1.14 | 0.242 |
| CCOC(=O)C[C@H]1[C@H](OC(=O)c2cc3ccccc3oc2=O)[C@@H](NC(=O)c2ccc3ccccc3n2)c2cc(OCCCO)ccc2N1C(=O)Cc1ccc(OC)cc1 | -0.446 | 0.522 | -0.0107 | 0.302 | 0.958 | 1.03 | 0.946 | 0.547 (inactive) | 0.24 | -0.201 | 1.45 | -0.136 (inactive) | -0.163 (inactive) | -0.617 (inactive) | 1.33 | 0.397 (inactive) | -0.0391 | 0.638 | 1.16 | 0.104 |
| O=C1OCCC=C[C@H]2OC34C=CCN(Cn5nnc6ccccc65)C(=O)[C@H]3N(CCCO)C(=O)[C@@H]4C12 (stereo not given in full) | 0.32 | -0.173 | -0.116 | -0.169 | -1.3 | -0.763 | 0.437 | 0.0397 (inactive) | -0.601 | -0.236 | -1.72 | 0.0799 (inactive) | -0.973 (inactive) | -0.342 (inactive) | -1.7 | 1.81 (inactive) | -0.209 | -0.677 | -0.99 | -0.264 |
| [N-]=[N+]=Nc1ccccc1[C@@H]1OC(c2ccc(OCCCO)cc2)=N[C@]1(Cc1ccccc1)C(=O)N1CCCCC1 | 0.0153 | 1 | 0.122 | 0.9 | 1.39 | 1.37 | 1.28 | -2.33 (inactive) | 1.46 | 0.249 | 1.53 | -0.286 (inactive) | -0.487 (inactive) | 1.49 (inactive) | 3.27 | 0.27 (inactive) | 0.0277 | 0.847 | 1.04 | 0.001 |
| C=CCC(OC(C)=O)[C@@H]1[C@@H](N(Cc2cccc3ccccc23)C(=O)Cc2ccc(F)cc2)c2cc(OCCCO)ccc2N1C(=O)c1ccc2ccccc2c1 (stereo not given in full) | -0.0968 | -0.0168 | -0.0925 | 0.0597 | -0.108 | -0.398 | -0.691 | -1.72 (inactive) | -0.0779 | 0.0722 | -0.209 | -0.19 (inactive) | 1.43 (inactive) | -0.235 (inactive) | 0.226 | 0.693 (inactive) | 0.0261 | 0.154 | 0.268 | -0.0967 |
| C=C[C@H](C)[C@H](OC(=O)Nc1ccc(SC)cc1)c1ccc(OCCO)cc1 | -0.0439 | 1.18 | -0.1 | 0.406 | -0.34 | 0.745 | 1.15 | 4.38 (inactive) | 0.0319 | 0.0972 | 1.31 | -3.79 (inactive) | -2.34 (inactive) | 0.375 (inactive) | 1.53 | 0.938 (inactive) | 0.0548 | 0.415 | 0.862 | -0.15 |
| CC(CO)N1C(=O)[C@]2(C)C3C(=O)OCCC/C=C\[C@H]3OC23C=CCN(c2ccc(Cl)cc2)C(=O)[C@@H]13 (stereo not given in full) | -0.167 | -0.258 | -0.19 | 0.0755 | -0.27 | -0.639 | 1.25 | -0.906 (inactive) | -0.456 | -0.266 | -1.06 | 0.0276 (inactive) | -0.358 (inactive) | -0.14 (inactive) | -1.08 | 0.525 (inactive) | -0.152 | -0.554 | -0.162 | -0.165 |
| CC(C)N1C(=O)C[C@@](C(=O)NC2CC2)(c2ccc([N+](=O)[O-])cc2)[C@H]1c1ccc(CO)cc1 | 0.632 | 0.387 | -0.111 | 0.173 | -0.551 | 1.75 | 1.35 | 0.74 (inactive) | -0.551 | -0.0994 | 0.978 | -0.195 (inactive) | -1.08 (inactive) | 0.601 (inactive) | 3.25 | 0.718 (inactive) | 0.0702 | -1.15 | -0.46 | -0.281 |
| C=CCNC(=O)[C@@H]1[C@H]2C(=O)O[C@H](c3ccccc3)[C@H](c3ccccc3)N2[C@H](c2ccccc2OCCO)[C@@]12C(=O)Nc1ccc(C#CCC(C(=O)OC)C(=O)OC)cc12 | -0.44 | 0.491 | -0.116 | 0.422 | 0.894 | 1.39 | 1.28 | 1.1 (inactive) | -0.437 | -0.347 | 1.45 | 1.13 (inactive) | 1.19 (inactive) | 3.72 (inactive) | 1.77 | -0.736 (inactive) | -0.366 | 0.0639 | 1.07 | -0.24 |
